TWEAK Fn14 block = TWEAK-Fn14 signaling inhibition; TWEAK-stimulated Fn14 reporter cells, luciferase luminescence, 8 h; inhibition, % at 10 µM; hit rate 2% among 360,000; in the data active = inhibition above about 50%
PAX8 reporter = PAX8 transcriptional activity inhibition; RMG-I TPO-luciferase reporter, SteadyGlo, 24 h; hit rate 1.2% among 360,000; inhibition, % at 12.6 µM;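 active = mean replicate inhibition at least 60% with every replicate also reaching 60%; inconclusive = only one of the two criteria is met; inactive = mean below 60% and not all replicates reaching 60%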;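 also: luciferase light reporting Pax8 driven TPO promoter activity; plate controls were median of neutral control wells for no effect and mitoxantrone controls for full effect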
EWS-Fli inh = blocks EWS/Fli oncoprotein-driven transcription | A673 NR0B1-luciferase reporter, viability-normalised | AID 651661 | inhibition, % at 12.6 µM | hit rate 0.67% among 350,000;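 active = mean inhibition of at least 50% after viability correction, with every replicate also passing that limit; inconclusive = mean reaches 50% but only one of two replicates passes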;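 also: firefly luciferase signal divided by Alamar Blue viability fluorescence both relative to DMSO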
LGR2 inh = inhibitors of bursicon-induced Drosophila LGR2 receptor cAMP signaling; HEK293 LGR2, CRE-luciferase, bursicon-stimulated, 4 h; inhibition, % at 9.99 µM; hit rate 0.35% among 380,000; AID 720647;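 active = drop in luminescence signal, shown as inhibition above about 50% in the replicate tests, limit read from the data, passing the limit was not always enough; inconclusive = probably only some replicates passing the limit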;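 also: agonist challenge used bursicon conditioned medium at about half maximal strength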
TROY signal inh = inhibitors of TROY-dependent NF-kB signaling | Q293 LMP1-TROYcd NF-kB luciferase reporter, 4 h | inhibition, % at 10 µM | hit rate 0.98% among 360,000 | AID 1347056;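 active = compounds whose plate-normalised and pattern-corrected inhibition of the luciferase reporter signal at the single screening dose is 50% or more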
* marks the source's active call; other numbers are inactive results; u = inconclusive; x = not tested or not shown. Only some compounds are listed: those with a hit (about 2.8% of all), similar ones and a draw of the others.

SMILES | TWEAK Fn14 block | PAX8 reporter | EWS-Fli inh | LGR2 inh | TROY signal inh
CC1=C(C#N)c2nc(N)c(C#N)c(C)c2/C1=C\c1ccc(-c2ccccc2C(=O)O)o1 | 70* | -49 | -25 | 26 | 25
C[C@H](CO)N1C[C@H](C)[C@H](CN(C)C(=O)Nc2ccc(F)cc2)OCCCC[C@H](C)Oc2ccc(NC(=O)NC3CCCCC3)cc2C1=O | x | 2 | -3 | 72* | x
C[C@H]1CN([C@@H](C)CO)C(=O)c2cc(C#Cc3cccnc3)cnc2O[C@H]1CN(C)C(=O)CC1CC1 | x | x | -7 | 3 | x
C[C@@H]1CN([C@H](C)CO)C(=O)c2cc(NC(=O)Nc3ccc(C(F)(F)F)cc3)ccc2O[C@@H](C)CCCCO[C@@H]1CN(C)S(=O)(=O)c1cn(C)cn1 | x | -22 | 2 | 9 | x
CCCCSc1nc(CCC)cc(=O)[nH]1 | 92* | x | x | x | -2
O=C(c1ccc(Br)cc1)C(CN1CCOCC1)c1ccccc1 (configuration not stated) | 58* | 39 | 41 | 16 | 0
CCc1ccc(CNc2ccc3c(c2)ncn3C(C)(C)C)cc1 | 82* | -45 | -87 | -109 | 66*
O=C(Nc1ccc(S(=O)(=O)N2CCOCC2)cc1)c1cc(-c2cc(Cl)ccc2O)n[nH]1 | 91* | 76* | 59* | u | 69*
CCC(=O)N1CC2(CCN(Cc3ccc(Cl)cc3)CC2)c2c([nH]c3cc(OC)ccc23)[C@@H]1CO | x | x | -16 | 4 | x
Nc1ccc2c(c1)C(=O)CCC2 | 55* | -53 | 19 | x | 74*
Cc1nc(-c2ccccc2)cn(O)c1=O | 64* | 9 | 5 | 20 | 6
C[C@H](CO)N1C[C@H](C)[C@H](CN(C)Cc2ccc(Cl)c(Cl)c2)OCCCC[C@H](C)Oc2ccc(NS(=O)(=O)c3ccc(F)cc3)cc2C1=O | x | 97* | -5 | 13 | x
CC[C@]12c3[nH]c4ccc(Cl)cc4c3CCN1C(=O)[C@@H](CC(=O)NC/C=C(\C)CCC=C(C)C)C[C@@H]2C(=O)N1CCN(C(=O)c2ccco2)CC1 | 38 | 82* | 19 | 18 | 38
O=[N+]([O-])c1ccc(/C=N/Nc2nc(-c3ccccc3)c3cc(Br)ccc3n2)o1 | 35 | -6 | x | x | -20
CC(C)(C)c1ccc(OCCOc2ccc(C(C)(C)C)cc2NC=O)c(NC=O)c1 | 26 | 32 | 15 | 7 | 51*
CCOC(=O)C(=Cc1ccc(-n2ccnc2)cc1)C(=O)OCC | 96* | 32 | 10 | 50 | 64*
COc1ccc(S(=O)(=O)N(C)C[C@H]2Oc3ccc(NC(=O)Nc4ccc(C(F)(F)F)cc4)cc3CC(=O)N([C@@H](C)CO)C[C@H]2C)cc1 | x | 18 | -19 | 6 | x
Cc1ccc(NC(=S)NC(=O)c2ccc(F)cc2)cc1S(=O)(=O)Nc1cccc(Cl)c1 | 68* | 41 | 44 | -18 | 50*
CCCn1c2ccccc2c2cnn(CC(=O)O)c(=O)c21 | -9 | -12 | 5 | 1 | 2
C[C@H]1CN([C@@H](C)CO)C(=O)Cc2cc(NC(=O)CCCCCC(=O)Nc3ccccc3N)ccc2O[C@H]1CN(C)S(=O)(=O)c1ccccc1 | x | 19 | 33 | 0 | x
C=CCn1c(NCCc2ccccc2)nc2c1c(=O)n(C)c(=O)n2C | 46 | x | x | x | 38
CCN(CC)S(=O)(=O)c1ccc2oc(C(=O)NCC3COc4ccccc4O3)c(C)c2c1 (configuration not stated) | 56* | 26 | x | x | 36
COCC(=O)N(C)C[C@@H]1Oc2cc(C#CCC3CCCC3)ccc2S(=O)(=O)N([C@H](C)CO)C[C@@H]1C | x | 5 | 2 | 10 | x
COc1ccc(NC(=O)Nc2ccc3c(c2)C(=O)N([C@@H](C)CO)C[C@@H](C)[C@@H](CN(C)C(=O)Nc2c(C)noc2C)O3)cc1 | x | x | -6 | 23 | x
C[C@@H]1CN([C@@H](C)CO)C(=O)c2cc(C#CC3CC3)cnc2O[C@H]1CN(C)C(=O)CC1CC1 | x | x | 6 | 10 | x
SMILES | TWEAK Fn14 block | PAX8 reporter | EWS-Fli inh | LGR2 inh | TROY signal inh
C[C@H]1CCCCO[C@@H](CN(C)Cc2ccc(C(F)(F)F)cc2)[C@@H](C)CN([C@@H](C)CO)C(=O)c2cc(NS(=O)(=O)c3ccc(Cl)cc3)ccc2O1 | x | 102* | 0 | 25 | x
C[C@@H]1CN([C@H](C)CO)C(=O)c2ccccc2-c2ccccc2CO[C@H]1CN(C)C(=O)[C@@H](Cc1ccccc1)N(C)C | x | 3 | 0 | -8 | x
COC(=O)c1ccc(NC(=O)c2cc3sccc3n2C)cc1 | 56* | -83 | x | x | -24
CCOC(=O)c1sc(NC(=O)Nc2ccccc2)cc1C | 37 | -208 | -39 | x | 32
COc1cc(/C=N/Nc2nc(C)nc3c2cnn3-c2ccccc2)ccc1O | 64* | 27 | 35 | 58* | 44
Cc1noc(NS(=O)(=O)c2ccc(N/C=C\C(=O)c3cccs3)cc2)c1C | -23 | -13 | -3 | -21 | 16
CC(C)C(=O)Nc1ccc(-c2nc3cccnc3o2)cc1 | 60* | -29 | x | x | 13
Cc1nc2ccccn2c1-c1ccnn1S(=O)(=O)c1ccc(F)cc1 | 52* | 7 | -4 | 14 | 16
CCNC(=O)OCCC12CC3CC(CC(C3)C1)C2 | -16 | -11 | x | -15 | -21
COCc1cc(=O)[nH]c(Nc2nc3ccc(C)cc3o2)n1 | 106* | x | x | x | -24
O=C(Cc1ccncc1)N1CC[C@@H]2[C@H]1c1cc(-c3ccccc3F)ccc1N[C@@H]2CO | x | -84 | -40 | -2 | x
C[C@H]1CCCCO[C@H](CN(C)C(=O)NC2CCCCC2)[C@@H](C)CN([C@@H](C)CO)C(=O)c2cc(NS(=O)(=O)c3ccc(Cl)cc3)ccc2O1 | x | 71* | 11 | 13 | x
COCCCN=Cc1c(C)[nH]n(-c2ccc(Br)c(C)c2)c1=O | 65* | -76 | x | 16 | 71*
C[C@@H]1CCCCO[C@H](CN(C)C(=O)Cc2ccccc2)[C@H](C)CN([C@@H](C)CO)C(=O)c2cc(NC(=O)CCC(F)(F)F)ccc2O1 | x | -7 | 7 | 6 | x
CC(=O)c1c(C)[nH]c(C2=NNC(=NC(C)(C)C)SC2)c1C | 10 | -75 | -4 | -43 | -8
Nc1nnnn1/N=C/C(Br)=C/c1ccccc1 | 75* | 93* | x | x | 11
COc1ccc([C@@]23Oc4cc(OC)cc(OC)c4[C@]2(O)[C@H](O)[C@H](C(=O)N(C)C)[C@H]3c2ccccc2)cc1 | 87* | 87* | 23 | 99* | 34
COc1ccc(CN(C)C[C@@H]2OCCCC[C@H](C)Oc3ccc(NC(=O)Cc4ccccc4)cc3C(=O)N([C@H](C)CO)C[C@H]2C)cc1 | x | -3 | 5 | -9 | x
C[C@@H]1CCCCO[C@H](CN(C)CC2CCCCC2)[C@H](C)CN([C@@H](C)CO)C(=O)c2cc(NC(=O)Nc3ccc(C(F)(F)F)cc3)ccc2O1 | x | -11 | 81* | -4 | x
Cc1nc2cc(NCc3cc([N+](=O)[O-])ccc3O)ccc2n1Cc1ccccc1 | 53* | -5 | 18 | 18 | 80*
O=C(CN1C(=O)/C(=C\C=C\c2ccccc2)SC1=S)Nc1ccc(F)cc1 | -25 | -17 | -1 | -3 | -26
N#C[C@@H]1[C@@H](c2ccc(C#CC3CCCCC3)cc2)[C@H](CO)N1S(=O)(=O)c1ccccc1 | x | 40 | -5 | 7 | x
c1cncc(-c2ccc3ncnc(NCc4cccs4)c3c2)c1 | 20 | 11 | 3 | -21 | 11
Cc1nn(CCO)c2nc(-c3cccs3)cc(C(F)(F)F)c12 | 21 | 161* | 7 | 3 | -1
C[C@H]1CN([C@@H](C)CO)C(=O)Cc2cc(NC(=O)Nc3ccc4c(c3)OCO4)ccc2O[C@H]1CN(C)Cc1ccc(-c2ccccc2)cc1 | x | -5 | 0 | 7 | x
CN(C)CCCNC(=O)C[C@@H]1CC[C@H](NC(=O)c2ccccc2F)[C@@H](CO)O1 | x | -2 | -2 | 3 | x

Bioassay records from PubChem BioAssay.
